Compound activity as filed in PubChem BioAssay.
Cruzain Triton: blocks cruzain activity in presence of Triton detergent. P25779. purified cruzain, Z-FR-AMC fluorescence, 0.01% Triton. Potency, µM, inactives show max response, negative = inhibition, most hits filed as inhibitors. 0.43% of 200,000 active;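 further: plate controls were neutral wells for no effect and buffer without enzyme for full effect; nearly all actives have a fitted effect of over 40% in size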
Target sequence (P25779 123-467 limits assumed): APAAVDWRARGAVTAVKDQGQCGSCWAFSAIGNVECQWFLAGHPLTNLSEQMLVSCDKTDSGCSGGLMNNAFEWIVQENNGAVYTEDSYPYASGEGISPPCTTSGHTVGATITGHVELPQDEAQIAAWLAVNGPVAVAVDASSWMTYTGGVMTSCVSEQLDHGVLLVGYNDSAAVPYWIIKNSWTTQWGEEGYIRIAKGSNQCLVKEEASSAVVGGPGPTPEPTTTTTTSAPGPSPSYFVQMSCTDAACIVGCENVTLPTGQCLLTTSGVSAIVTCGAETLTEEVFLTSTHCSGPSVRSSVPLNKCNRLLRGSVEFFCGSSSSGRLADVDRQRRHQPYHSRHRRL
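15 min RT preincubation of 1.5 nM cruzain with compound, then 2 uM Z-FR-AMC added; kinetic AMC fluorescence, 60 s delta. Triton X-100 0.01%, pH 5.5.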
NS1 inh: inhibitors of influenza NS1 protein function | Potency, µM (top dose mostly 46.1 µM), without a hit: at the highest dose activity, positive = more growth | 0.4% of 270,000 active | AID 2326; calls by dose curve; further: actives are rising curves; nearly all actives have a fitted effect of over 50% in size
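In this qHTS, NS1 from influenza A is expressed in budding yeast, where it slows growth. Cells are switched from glucose to 2% galactose medium (pH 6.0, -URA), treated with compound, and growth recovery is read at OD600.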
Cruzain inh noDet: inhibitors of Trypanosoma cruzi cruzain without detergent. purified cruzain, Z-FR-AMC fluorescence, no detergent. Potency, µM, without a hit: max response, negative = inhibition, usual class: inhibitors. 2.3% of 200,000 active. AID 1476;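 further: plate controls were enzyme without inhibitor for no effect and buffer without enzyme for full effect; nearly all actives have a fitted effect of over 40% in size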
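Purified cruzain at 1.5 nM, pre-incubated 15 min with compound at room temperature in 100 mM sodium acetate pH 5.5, 5 mM DTT, 0.00005% Triton X-100. Reaction started with 2 uM Z-FR-AMC; AMC fluorescence increase over 60 s gives rate.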
Papain inh: papain (Carica papaya) inhibition counter-screen; purified papain, Z-FR-AMC fluorescence cleavage; 41% of 410 active; shares compounds with Cruzain Triton; Potency, µM, for the others: max response, negative = inhibition, actives largely listed as inhibitors;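 further: 0% = no-compound wells and -100% = no-enzyme wells; nearly all actives have a fitted effect of over 35% in size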
* = called active by the depositor. The full list was thinned out, with hits kept by preference. Unless noted, the call rests on the fitted dose curve; in most records, active means well fitted curve in the direction sought with a large enough effect; inconclusive means small, poorly fitted or top-dose-only effect, or another doubt; inactive means no such curve, though single readings can be large; an effect the other way counts as inactive or inconclusive. Potency means the concentration at half of the fitted maximal effect.

For COc1ccc2cc(CN(CCc3ccccc3)Cc3nnnn3Cc3ccco3)c(=O)[nH]c2c1 the results were Cruzain Triton -12.1%, NS1 inh -45.3% and Cruzain inh noDet 14.2%.
Screening CC(=O)c1cccc(Nc2nc(-c3sc(C)nc3C)cs2)c1 returned NS1 inh -13.6%.
`O=C(NCC1CCCCC1)C12CN(Cc3ccccc3)CC1C(c1cccc([N+](=O)[O-])c1)=NO2` (stereo unspecified) gave Cruzain Triton -3.4%, NS1 inh 23.4% and Cruzain inh noDet inconclusive.
CCOc1ccc2nc(NC(=O)COc3ccc(N(C)S(=O)(=O)c4ccc(C)cc4)cc3)sc2c1 was read as NS1 inh 0.7%.
CC(C)COC(=O)c1nnsc1NC(=O)Nc1ccccc1 was read as Cruzain Triton 3.2%, NS1 inh 1.6%, Cruzain inh noDet 15.8µM* and Papain inh 11.9%.
CCCOc1ccc(/C=C/C(=O)Nc2ccc([N+](=O)[O-])cc2)cc1 was read as Cruzain Triton -10.9%, NS1 inh -35.8% and Cruzain inh noDet -27.0%.
`COc1cc2c(C(=O)N3CCN(c4cccc(C(F)(F)F)c4)CC3)cn(CC(C)C)c(=O)c2cc1OC` gave Cruzain Triton -10.2% and Cruzain inh noDet inconclusive.
For CCc1cccc(C)c1Nc1c(-c2cccc(O)c2)nc2cnccn12 the results were Cruzain Triton -9.6% and Cruzain inh noDet 3.0%.
CC(C)CC(=O)O/N=C1\C(=O)N(c2ccccc2)c2ccccc21 was read as Cruzain Triton 0.631µM*, NS1 inh 3.3%, Cruzain inh noDet 2.51µM* and Papain inh 1.12µM*.
`COc1cc2c(cc1NC(=O)c1ccncc1)oc1ccccc12` gave Cruzain Triton -8.6%, NS1 inh -110.4% and Cruzain inh noDet inconclusive.
Screening NC(=O)C(OC(=O)CNC(=O)C1CCCCC1)c1ccccc1 (stereo unspecified) returned Papain inh 12.6µM*.
Screening O=C(O)c1c(Sc2ccccc2)c2cc(Cl)ccc2n1Cc1ccc(Cl)cc1 returned Cruzain Triton 28.2µM*, Cruzain inh noDet inconclusive and Papain inh 28.2µM*.
Clc1ccc(NCc2nc3ccccc3n2CCOc2ccccc2)cc1 was read as Cruzain Triton -7.0% and Cruzain inh noDet -7.2%.
O=C(Nc1nc2ccccc2[nH]1)c1cccc(F)c1 was read as NS1 inh -8.4%.
For O=C(CNC(=O)C1CCCCC1)OC(C(=O)c1ccccc1)c1ccccc1 (stereo unspecified) the results were Papain inh 2.5%.
CCCSCCCNC(=O)c1ccccc1NC(=O)C1=CSCCO1 was read as NS1 inh -16.6%.
`Cc1ccc(NC(=O)Nc2nnc(Cc3ccc([N+](=O)[O-])cc3)s2)cc1` gave Cruzain Triton 0.1%, NS1 inh -1.1% and Cruzain inh noDet -19.5%.
For Cc1cc(C)cc(NC(=S)N2CCC(NC(=O)c3ccc(F)cc3)CC2)c1 the results were NS1 inh -0.1%.
For NS(=O)(=O)c1ccc(NC(=O)N2c3ccccc3Sc3ccccc32)cc1 the results were Cruzain Triton -2.3%, NS1 inh 2.2% and Cruzain inh noDet 1.0%.
For CCC(C)[C@@H](N)C(=O)N/N=C/c1ccc2ncccc2c1 (stereo partly specified) the results were Cruzain Triton 10µM*, NS1 inh 4.9%, Cruzain inh noDet 10µM* and Papain inh 6.3%.
For O=C(NCCCc1nc2ccccc2n1CCCOc1ccccc1)C1CCCCC1 the results were Papain inh 10.1%.
For O=C(Nc1ccc(-n2nncc2-c2ccccc2)cc1)c1ccccc1 the results were Papain inh 4.8%.
For Fc1ccccc1COc1ccccc1/C=N/Nc1nc(N2CCCC2)nc(N2CCCC2)n1 the results were Cruzain Triton -2.6%, NS1 inh 19.0% and Cruzain inh noDet inconclusive.
`O=C(NCCCc1nc2ccccc2n1CCCCOc1ccccc1)C1CCCCC1` gave Papain inh 5.0%.
COc1ccc(Cn2c(O)c(C=Nc3ccccc3)c3ccccc3c2=O)cc1 was read as Cruzain Triton -5.1%, NS1 inh 14.8% and Cruzain inh noDet inconclusive.
`COc1ccc(-c2oc3ncn4nc(COc5ccc(C)cc5)nc4c3c2-c2ccc(OC)cc2)cc1` gave Cruzain Triton 1.8% and Cruzain inh noDet 6.8%.
CCc1cc2c(nc1CC)CCN(CC/C(C)=N/O[C@@H](C)c1cc(-c3c(C)cc(C)cc3C)no1)C2 was read as Cruzain Triton -4.7%, NS1 inh -72.1% and Cruzain inh noDet -1.6%.
`COc1ccc2[nH]c(=O)c(CN(Cc3nnnn3Cc3ccco3)C3CCCCC3)cc2c1` gave Cruzain Triton 7.08µM*, NS1 inh inconclusive, Cruzain inh noDet 7.94µM* and Papain inh -41.8%.
For CC(C)NC(=O)[C@@H]1C[C@@]1(C)[C@@H](NC(=O)OCc1ccccc1)c1ccccc1 the results were Cruzain Triton -0.4%, NS1 inh -23.8% and Cruzain inh noDet -2.1%.
Cc1ccc2[nH]c(=O)c(CN(Cc3ccccc3)Cc3nnnn3Cc3ccco3)cc2c1 was read as Papain inh -12.9%.
